Measurements as given in PubChem BioAssay AID652197 (Broad Institute, 2013).
“And” between values parts separate entries of the source, which are not always exact repeats. Identical values can stand only once. Among all 340,000 compounds or so, about 500 (0.15%) were called active.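 The calls were made as follows: active = mean replicate inhibition of at least 30%, or all replicates individually reaching that 30% level; inactive = mean below 30% and not every replicate reaching it.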 The list comes from a sample in which actives are over-represented; it also holds similar structures and randomly drawn compounds.

What follows are compounds tested against Endoplasmic reticulum aminopeptidase 1 (Homo sapiens) (UniProt Q9NZ08) (assay: inhibition of ERAP1 peptide trimming enzyme – biochemical, single point, plate reader, primary screen (AID 652197;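 also: 0% = neutral control wells and 100% = L-leucinethiol positive control wells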)). Conditions: recombinant ERAP1, Leu-AMC fluorescence, 60 min; at 10.7 µM; stronger effect = higher value.
Chain of Endoplasmic reticulum aminopeptidase 1 (Homo sapiens) (Q9NZ08 whole entry, looked up): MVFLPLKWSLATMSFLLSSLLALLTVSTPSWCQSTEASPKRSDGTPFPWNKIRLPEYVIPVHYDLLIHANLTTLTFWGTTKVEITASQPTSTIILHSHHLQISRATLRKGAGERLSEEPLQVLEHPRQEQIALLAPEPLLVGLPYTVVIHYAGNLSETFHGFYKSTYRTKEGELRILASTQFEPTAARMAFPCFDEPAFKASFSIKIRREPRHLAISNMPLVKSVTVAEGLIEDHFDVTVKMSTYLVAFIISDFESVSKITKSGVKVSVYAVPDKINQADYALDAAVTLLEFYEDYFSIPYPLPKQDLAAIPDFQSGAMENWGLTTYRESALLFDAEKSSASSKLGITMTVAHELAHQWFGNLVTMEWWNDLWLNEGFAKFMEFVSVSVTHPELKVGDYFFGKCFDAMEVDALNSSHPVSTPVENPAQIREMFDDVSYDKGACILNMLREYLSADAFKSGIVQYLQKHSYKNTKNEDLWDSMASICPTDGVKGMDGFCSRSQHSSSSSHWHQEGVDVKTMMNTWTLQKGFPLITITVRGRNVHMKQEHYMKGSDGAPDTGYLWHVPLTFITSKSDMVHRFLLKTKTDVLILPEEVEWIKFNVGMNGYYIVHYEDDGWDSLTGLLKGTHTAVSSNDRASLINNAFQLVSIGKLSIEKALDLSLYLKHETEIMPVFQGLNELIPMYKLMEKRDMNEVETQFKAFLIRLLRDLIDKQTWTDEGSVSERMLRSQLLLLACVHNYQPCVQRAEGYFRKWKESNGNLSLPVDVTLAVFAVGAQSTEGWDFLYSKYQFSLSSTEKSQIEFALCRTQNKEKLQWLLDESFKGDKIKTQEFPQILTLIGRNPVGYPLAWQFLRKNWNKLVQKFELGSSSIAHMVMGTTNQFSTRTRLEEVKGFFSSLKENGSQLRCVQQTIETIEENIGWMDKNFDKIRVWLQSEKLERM

inhibition, inactive:
COc1ccc(-c2ccc([C@@H]3[C@H](CN(C)S(C)(=O)=O)N[C@@H]3CO)cc2)cc1 -0.559%
COc1ccc2c3c(n(C)c2c1)[C@H](CO)N(C(=O)NC(C)C)CC31CCN(C(=O)NC(C)C)CC1 -0.444%
Cc1ccc(COC(=O)CN2C(=O)NC3(CCCC3)C2=O)cc1 -3.32%
O=C(OCC(=O)c1c[nH]c2ccccc12)c1cccc(O)c1 -0.958%
COc1ccc(NC(=O)N2CC(=O)N3[C@H](CO)[C@@H](c4ccc(-c5ccc(C)cc5)cc4)[C@H]3C2)cc1 1.13%
CO[C@H]1CN(C)C(=O)c2ccc(NC(=O)CC(F)(F)F)cc2OC[C@H](C)N(C(=O)C2CC2)C[C@H]1C 1.15%
CN1CCN(C(=O)C[C@H]2CC[C@@H]3[C@H](COC[C@@H](O)CN3CC3CCCC3)O2)CC1 4.35%
Cc1ccc(S(=O)(=O)Nc2ccc3c(c2)C(=O)N([C@H](C)CO)C[C@@H](C)[C@@H](CN(C)S(C)(=O)=O)OCCCC[C@@H](C)O3)cc1 3.3%
O=C(CCN1CCCCC1)NCC[C@@H]1CC[C@H](NS(=O)(=O)c2cccc(Cl)c2)[C@H](CO)O1 -1.39%
O=C(Nc1cc(F)ccc1F)N[C@H]1CC[C@@H](CCn2cc(C3CCCC3)nn2)O[C@@H]1CO 0.545%
O=C(C1CCC1)N1CC(=O)N2[C@H](C1)[C@@H](c1ccc(-c3ccccc3F)cc1)[C@@H]2CO -0.661%
O=C(NC1Cc2ccccc2C1)[C@H]1[C@H](CO)[C@H]2Cn3c(ccc(C4=CCCCC4)c3=O)[C@H]2N1CC1CC1 -5.27%
CCNC(=O)Nc1ccc2c(c1)C(=O)N(C)[C@H]1CC[C@@H](CC(=O)N[C@@H](C)c3ccccc3)O[C@H]1CO2 -1.42%
COC(=O)C[C@@H]1CC[C@H]2[C@H](COc3ccc(NC(=O)c4ccccc4F)cc3C(=O)N2C)O1 0.852%
C[C@H](CO)N1C[C@H](C)[C@H](CN(C)C(=O)c2ccccc2)OCCCC[C@H](C)Oc2ccc(N(C)C)cc2C1=O 1.85%
COc1ccc(CN(C)C[C@H]2OCCCC[C@H](C)Oc3ccc(NS(=O)(=O)c4ccc(C)cc4)cc3C(=O)N([C@@H](C)CO)C[C@H]2C)cc1 0.631%
O=C(OCC(=O)N1CCN(C(=O)c2ccco2)CC1)c1ccc(Cl)c(Cl)c1 0.999%
CCCNC(=O)Nc1ccc2c(c1)OC[C@H](C)N(CCC(F)(F)F)C[C@H](C)[C@@H](OC)CN(C)C2=O 1.36%
CCCNC(=O)C[C@H]1C[C@H]2c3cc(NC(=O)COC)ccc3O[C@H]2[C@H](CO)O1 0.774%
Cc1noc(C)c1C(=O)N(C)C[C@H]1OCc2ccccc2-c2c(n(C)c3ccccc23)C(=O)N([C@@H](C)CO)C[C@H]1C -0.288%
Cc1ccc(-c2ccccc2[C@H]2[C@@H](C#N)N(c3ncc(-c4ccccc4)s3)[C@@H]2CO)cc1 -2.75%
Cc1noc(C)c1NC(=O)N(C)C[C@@H]1OCCCC[C@H](C)Oc2ccc(NS(=O)(=O)c3c(C)noc3C)cc2C(=O)N([C@@H](C)CO)C[C@@H]1C -2.92%
COc1ccc(C(=O)Nc2ccc3c(c2)C(=O)N(C)C[C@@H](OC)[C@H](C)CN(C(C)=O)[C@@H](C)CO3)cc1 2.42%
CC(=O)N1Cc2cc(C(=O)NCc3cc(F)cc(F)c3)nc(-c3cccc(C4=CCCC4)c3)c2[C@@H]1CCO 3.25%
CC(=O)N(C)C[C@H]1[C@H](c2ccc(C3=CCCCC3)cc2)[C@H](CO)N1CC1CC1 2.34%
C[C@@H](NC(=O)C[C@H]1C[C@@H]2c3cc(NC(=O)C4CCC4)ccc3O[C@@H]2[C@@H](CO)O1)c1ccccc1 -1.46%
O=C(c1ccc(F)cc1)N1CC(=O)N2[C@@H](CO)[C@@H](c3ccc(C#Cc4ccc(F)cc4)cc3)[C@@H]2C1 -1.04%
C[C@H]1CN([C@@H](C)CO)C(=O)Cc2cc(NC(=O)Cn3cnnn3)ccc2O[C@H]1CN(C)CC1CC1 2.17%
COCCNC(=O)CSc1nc(N)c(NC(=O)c2ccco2)c(=O)[nH]1 -7.96%
Cc1noc(C)c1S(=O)(=O)N(C)C[C@H]1Oc2c(NC(=O)c3cnccn3)cccc2C(=O)N([C@H](C)CO)C[C@H]1C 5.55%
CO[C@@H]1CN(C)C(=O)c2cc(NC(=O)NC3CCCC3)ccc2OC[C@H](C)NC[C@H]1C 1.04%
O=C(Nc1cccc(Cl)c1)N[C@@H]1CC[C@@H](CCNC(=O)C2CCOCC2)O[C@@H]1CO -1.57%
CC(C)NC(=O)N[C@H]1CC[C@@H](CC(=O)NCc2ccc(Oc3ccccc3)cc2)O[C@@H]1CO -0.517%
O=C1CN(C(=O)CN2C(=O)NC3(CCCCC3)C2=O)c2ccccc2N1 -1.69%
O=C(c1cccc(F)c1)N1CC[C@@H]2[C@H](CO)Nc3ccc(-c4ccccc4)cc3[C@@H]21 -0.032%
Cc1ccccc1S(=O)(=O)N1[C@H](C#N)[C@H](c2ccccc2)[C@@H]1CO 1.23%
COc1ccc(C(=O)NCc2nnc(SCC(=O)NC3=NCCS3)n2C)cc1 1.94%
O=C(Cc1ccccn1)N[C@H]1CC[C@H](CCn2cc(-c3ccc(F)cc3)nn2)O[C@H]1CO -3.36%
COc1ccc2c3c(n(C)c2c1)[C@@H](CO)N(C(=O)Nc1cccc(F)c1)CC31CCN(Cc2nccs2)CC1 -1.39%
CO[C@@H]1CC[C@@H]2CCOc3c(C#N)cccc3C(=O)N(C)C[C@@H](OC)[C@@H](C)C(=O)N(C)C[C@H]1O2 -3.74%
O=S(=O)(c1ccc(F)cc1)N1CC[C@@H]2[C@@H](CO)Nc3ccc(-c4ccccc4F)cc3[C@@H]21 1%
COc1cccc(NC(=O)N[C@H]2C=C[C@H](CC(=O)NCc3ccccn3)O[C@@H]2CO)c1 6.83%
O=C(Nc1cc(F)ccc1F)N1C[C@H]2[C@@H](c3ccccc31)[C@@H](CO)N2CC1CCCC1 -1.13%
COc1ccccc1S(=O)(=O)N[C@@H]1CC[C@H](CC(=O)N2CCOCC2)O[C@@H]1CO -0.783%
Cc1ccc2[nH]c(=O)c(CN(C)S(=O)(=O)c3cccc4nonc34)cc2c1 0.344%
Cc1cc(=O)oc2c3c(cc(OCC(=O)N[C@H](C(=O)O)c4ccccc4)c12)OC(C)(C)CC3 15.5%
CCCNC(=O)Nc1ccc2c(c1)OC[C@H](C)N(C(=O)C1CCC1)C[C@H](C)[C@@H](OC)CN(C)C2=O 2.58%
COc1ccc(NC(=O)N(C)C[C@H]2Oc3ccc(N(C)C)cc3C(=O)N([C@@H](C)CO)C[C@H]2C)cc1 3.18%
CC(C)C#Cc1cnc2c(c1)C(=O)N([C@H](C)CO)C[C@H](C)[C@@H](CN(C)C(=O)Nc1cc(F)ccc1F)O2 1.03%
CCCNC(=O)Nc1ccc2c(c1)C(=O)N(C)C[C@H](OC)[C@H](C)CN[C@@H](C)CO2 -2.85%
CCCC#Cc1ccc([C@@H]2[C@@H](CO)N3C(=O)CN(C(=O)Nc4cccc(F)c4)C[C@H]23)cc1 -1.93%
COc1ccccc1S(=O)(=O)N1C[C@@H]2N[C@H](C1)C2c1ccc(-c2cccc(C)c2)cc1 (some centres not stated) 4.06% and 6.11%
CCCC(=O)Nc1ccc2c(c1)OC[C@@H](C)N(CC1CCOCC1)C[C@H](C)[C@H](OC)CN(C)C2=O 6.53%
O=C(Nc1ccc(F)cc1)N[C@H]1CC[C@H](CCn2cc(C3(O)CCCC3)nn2)O[C@@H]1CO -1.65%
C[C@@H]1CN([C@H](C)CO)C(=O)Cc2cc(NC(=O)CCC(F)(F)F)ccc2O[C@@H]1CN(C)CC1CCCCC1 0.143%
COc1cccc(S(=O)(=O)N2[C@@H]3CNC[C@H]2C3c2ccc(-c3ccccc3OC)cc2)c1 (some centres not stated) -1.91% and -0.285%
C[C@@H]1CCCCO[C@H](CN(C)C)[C@@H](C)CN([C@H](C)CO)C(=O)c2cc(N(C)C)ccc2O1 -1.68%
O=C(C[C@@H]1C=C[C@H](NC(=O)CN2CCOCC2)[C@@H](CO)O1)NCc1cccc(F)c1 0.919%
CO[C@@H]1CN(C)C(=O)c2cc(NC(=O)C3CCOCC3)ccc2OC[C@H](C)N(Cc2cccnc2)C[C@H]1C 0.791%
Cc1ccc(S(=O)(=O)CCC(=O)OCC(=O)NCCc2ccc(S(N)(=O)=O)cc2)cc1 -0.437%
Cc1ccc(S(=O)(=O)Nc2ccc3c(c2)C(=O)N([C@@H](C)CO)C[C@@H](C)[C@H](CN(C)Cc2ccc(Cl)c(Cl)c2)OCCCC[C@@H](C)O3)cc1 0.461%
CS(=O)(=O)Nc1ccc2c(c1)[C@H]1C[C@H](CC(=O)NC3CCCC3)O[C@@H](CO)[C@H]1O2 -1.31%

inhibition, active:
Cc1ccc(CCCOC(=O)C[N+]2(C)CCCCC2)cc1 30.8%
C[N+](C)(C)CCNC(=O)c1cc[n+](Cc2ccccc2)c(/C=N/O)c1 105%
O=C(O)c1[nH]c2ccccc2c1C(c1cccc(O)c1)c1c(C(=O)O)[nH]c2ccccc12 34.8%
N#Cc1c(N2CCCCC2)nc(N)c2c(N)nc(SCC(=O)O)cc12 46.5%
Cn1c(=O)[nH]c(=O)c2c1[nH]c(=S)n2Cc1ccccc1 30.6%
